From PubChem BioAssay (Tox21)
Where “and” joins values, the source holds several entries; their conditions need not be identical. Equal entries are not always repeated. Records with an inconclusive call do not appear. Where a call stands in place of a potency, no number is given. Some compounds were tested as several samples or in several runs, with calls that do not always agree. Calls of active or inactive are those of the source. The call rests on the fitted dose curve; in most records, active means well fitted curve in the direction sought with a large enough effect in the repeat runs; inconclusive means weak or mixed curves; inactive means no such curve, though single readings can be large; an effect the other way counts as inactive or inconclusive.

Assay: qHTS assay for small molecule disruptors of the mitochondrial membrane potential (AID 720635); further: potency means the concentration at half of the fitted maximal effect
Details: HepG2 mitochondrial membrane potential, Mito-MPS dye ratio; series mostly up to 83.2 µM
How it was run: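 HepG2 cells (2,000/well) attached overnight at 37C, then took compound for 1 hr at 37C, 5% CO2. Mito-MPS dye was added for 30 min; fluorescence was read at 490/535 nm (monomers) and 540/590 nm (aggregates).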
For `CCC(C)c1cc([N+](=O)[O-])cc([N+](=O)[O-])c1O` (stereo not given), the Potency was “inactive and 344 nM (active)”. For `COP(=O)(OC)OC`, the Potency was “inactive”. With `CCN(CC)C(=O)SCc1ccc(Cl)cc1` the Potency was 19.9 µM (active) and 12.2 µM (active). With `CCN(N=O)C(N)=O` the Potency was “inactive”. With `Cc1ccccc1[N+](=O)[O-]` the Potency was “inactive”. For `Cc1ccc(OP(=O)(Oc2ccc(C)cc2)Oc2ccc(C)cc2)cc1`, the Potency was 24.3 µM (active). With `O=C(O)CC[N+](=O)[O-]` the Potency was “inactive”. For `Nn1cnnc1`, the Potency was “inactive”. With `c1nc[nH]n1` the Potency was “inactive”. For `CCOP(=S)(OCC)O/N=C(\C#N)c1ccccc1`, the Potency was “inactive”. In the case of `O=c1oc2ccccc2c(O)c1C(CC(O)c1ccc(-c2ccc(Br)cc2)cc1)c1ccccc1` (stereo not given), the Potency was 6.68 µM (active) and 23 µM (active). In the case of `Nc1ccc(Cl)c(Cl)c1`, the Potency was “inactive”. For `CN(C)c1ccc(C(=O)c2ccc(N(C)C)cc2)cc1`, the Potency was 53.9 µM (active). For `CCCCN(CCCC)N=O`, the Potency was “inactive”. In the case of `OCC(O)CO`, the Potency was “inactive”. For `O=C(Nc1ccc(Br)cc1)c1cc(Br)cc(Br)c1O`, the Potency was 1.88 µM (active) and 543 nM (active) and 545 nM (active). For `CCOC(=S)S`, the Potency was “inactive”. For `Oc1c(Cl)c(Cl)c(Cl)c(Cl)c1Cl`, the Potency was 3.78 µM (active) and 1.53 µM (active). In the case of `O=P(Oc1ccccc1)(Oc1ccccc1)Oc1ccccc1`, the Potency was 242 nM (active) and 1.22 µM (active). In the case of `O=P(O)(O)CCCl`, the Potency was “inactive”. In the case of `c1ccc(NNc2ccccc2)cc1`, the Potency was “inactive”. In the case of `CC(C)(OOC(C)(C)c1ccccc1)c1ccccc1`, the Potency was 60.3 µM (active). With `CC(C)N(C(=O)SCC(Cl)=C(Cl)Cl)C(C)C` the Potency was 13.5 µM (active). With `O=[N+]([O-])c1ccc(O)c([N+](=O)[O-])c1` the Potency was 689 nM (active) and 545 nM (active). In the case of `COP(=S)(OC)Oc1cc(Cl)c(Cl)cc1Cl`, the Potency was 11.9 µM (active) and 29.8 µM (active) and 7.64 µM (active). For `CCN(CC)N=O`, the Potency was “inactive”.

Assay: qHTS assay to test for compound auto fluorescence at 590 nm (red) in HepG2 cells (AID 720674)
Details: HepG2 autofluorescence, red 540/590 nm, 1 h; series mostly up to 91.3 µM
How it was run: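 Compound auto-fluorescence is scored relative to Rose Bengal sodium, measured at 540/590 nm in live HepG2 cultures after 1 hr compound contact (37 C, 5% CO2).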
With `CNC(=O)N(C)c1nnc(C(C)(C)C)s1` the outcome was “inactive”. For `CCC(C)c1cc([N+](=O)[O-])cc([N+](=O)[O-])c1O` (stereo not given), the outcome was “inactive”. In the case of `COP(=O)(OC)OC`, the outcome was “inactive”. With `CCN(CC)C(=O)SCc1ccc(Cl)cc1` the outcome was “inactive”. With `CCN(N=O)C(N)=O` the outcome was “inactive”. With `Cc1ccccc1[N+](=O)[O-]` the outcome was “inactive”. In the case of `Cc1ccc(OP(=O)(Oc2ccc(C)cc2)Oc2ccc(C)cc2)cc1`, the outcome was “inactive”. In the case of `O=C(O)CC[N+](=O)[O-]`, the outcome was “inactive”. With `CCCCC(CC)COC(=O)c1ccc(C(=O)OCC(CC)CCCC)c(C(=O)OCC(CC)CCCC)c1` (stereo not given) the outcome was “inactive”. In the case of `Nn1cnnc1`, the outcome was “inactive”. In the case of `N[C@@H](Cc1ccc(N(CCCl)CCCl)cc1)C(=O)O`, the outcome was “inactive”. In the case of `c1nc[nH]n1`, the outcome was “inactive”. For `CCOP(=S)(OCC)O/N=C(\C#N)c1ccccc1`, the outcome was “inactive”. For `C[C@]12CCC(=O)C[C@@H]1CC[C@@H]1[C@@H]2CC[C@]2(C)[C@@H](O)CC[C@@H]12`, the outcome was “inactive”. In the case of `O=c1oc2ccccc2c(O)c1C(CC(O)c1ccc(-c2ccc(Br)cc2)cc1)c1ccccc1` (stereo not given), the outcome was “inactive”. In the case of `Nc1ccc(Cl)c(Cl)c1`, the outcome was “inactive”. With `ClC1C(Cl)C(Cl)C(Cl)C(Cl)C1Cl` (stereo not given) the outcome was “inactive”. With `CN(C)c1ccc(C(=O)c2ccc(N(C)C)cc2)cc1` the outcome was “inactive”. With `CCCCN(CCCC)N=O` the outcome was “inactive”. In the case of `O=C(Nc1ccc(Br)cc1)c1cc(Br)cc(Br)c1O`, the outcome was “inactive”. In the case of `S=C1NCCN1`, the outcome was “inactive”. With `CCOC(=S)S` the outcome was “inactive”. With `Oc1c(Cl)c(Cl)c(Cl)c(Cl)c1Cl` the outcome was “inactive”. For `O=P(Oc1ccccc1)(Oc1ccccc1)Oc1ccccc1`, the outcome was “inactive”. For `CC(O)CCO` (stereo not given), the outcome was “inactive”. With `O=P(O)(O)CCCl` the outcome was “inactive”. With `c1ccc(NNc2ccccc2)cc1` the outcome was “inactive”. In the case of `CC(C)(OOC(C)(C)c1ccccc1)c1ccccc1`, the outcome was “inactive”. For `CC(C)N(C(=O)SCC(Cl)=C(Cl)Cl)C(C)C`, the outcome was “inactive”. For `O=[N+]([O-])c1ccc(O)c([N+](=O)[O-])c1`, the outcome was “inactive”. With `O=[N+]([O-])c1cccc2ccccc12` the outcome was “inactive”. With `COP(=S)(OC)Oc1cc(Cl)c(Cl)cc1Cl` the outcome was “inactive”. With `C=CCc1ccc2c(c1)OCO2` the outcome was “inactive”. For `CCN(CC)N=O`, the outcome was “inactive”. For `C#C[C@]1(O)CC[C@H]2[C@@H]3CCC4=CC(=O)CC[C@]4(C)[C@H]3CC[C@@]21C`, the outcome was “inactive”. For `c1ccc(P(c2ccccc2)c2ccccc2)cc1`, the outcome was “inactive”. With `Cc1cc(Cl)ccc1OCCCC(=O)O` the outcome was “inactive”.

Assay: qHTS assay to test for compound auto fluorescence at 535 nm (green) in HepG2 cells (AID 720675)
Details: green autofluorescence 485/535 nm, 1 h; series mostly up to 91.3 µM
For `CNC(=O)N(C)c1nnc(C(C)(C)C)s1`, the outcome was “inactive”. For `CCC(C)c1cc([N+](=O)[O-])cc([N+](=O)[O-])c1O` (stereo not given), the outcome was “inactive”. With `COP(=O)(OC)OC` the outcome was “inactive”. In the case of `CCN(CC)C(=O)SCc1ccc(Cl)cc1`, the outcome was “inactive”. With `CCN(N=O)C(N)=O` the outcome was “inactive”. For `Cc1ccccc1[N+](=O)[O-]`, the outcome was “inactive”. With `Cc1ccc(OP(=O)(Oc2ccc(C)cc2)Oc2ccc(C)cc2)cc1` the outcome was “inactive”. For `O=C(O)CC[N+](=O)[O-]`, the outcome was “inactive”. For `CCCCC(CC)COC(=O)c1ccc(C(=O)OCC(CC)CCCC)c(C(=O)OCC(CC)CCCC)c1` (stereo not given), the outcome was “inactive”. With `Nn1cnnc1` the outcome was “inactive”. In the case of `N[C@@H](Cc1ccc(N(CCCl)CCCl)cc1)C(=O)O`, the outcome was “inactive”. In the case of `c1nc[nH]n1`, the outcome was “inactive”. For `CCOP(=S)(OCC)O/N=C(\C#N)c1ccccc1`, the outcome was “inactive”. In the case of `C[C@]12CCC(=O)C[C@@H]1CC[C@@H]1[C@@H]2CC[C@]2(C)[C@@H](O)CC[C@@H]12`, the outcome was “inactive”. With `O=c1oc2ccccc2c(O)c1C(CC(O)c1ccc(-c2ccc(Br)cc2)cc1)c1ccccc1` (stereo not given) the outcome was “inactive”. In the case of `Nc1ccc(Cl)c(Cl)c1`, the outcome was “inactive”. With `ClC1C(Cl)C(Cl)C(Cl)C(Cl)C1Cl` (stereo not given) the outcome was “inactive”. For `CN(C)c1ccc(C(=O)c2ccc(N(C)C)cc2)cc1`, the outcome was “inactive”. For `CCCCN(CCCC)N=O`, the outcome was “inactive”. For `O=C(Nc1ccc(Br)cc1)c1cc(Br)cc(Br)c1O`, the outcome was “inactive”. For `S=C1NCCN1`, the outcome was “inactive”. For `CCOC(=S)S`, the outcome was “inactive”. In the case of `Oc1c(Cl)c(Cl)c(Cl)c(Cl)c1Cl`, the outcome was “inactive”. In the case of `O=P(Oc1ccccc1)(Oc1ccccc1)Oc1ccccc1`, the outcome was “inactive”. In the case of `CC(O)CCO` (stereo not given), the outcome was “inactive”. For `O=P(O)(O)CCCl`, the outcome was “inactive”. In the case of `c1ccc(NNc2ccccc2)cc1`, the outcome was “inactive”. For `CC(C)(OOC(C)(C)c1ccccc1)c1ccccc1`, the outcome was “inactive”. For `CC(C)N(C(=O)SCC(Cl)=C(Cl)Cl)C(C)C`, the outcome was “inactive”. For `O=[N+]([O-])c1ccc(O)c([N+](=O)[O-])c1`, the outcome was “inactive”. In the case of `O=[N+]([O-])c1cccc2ccccc12`, the outcome was “inactive”. With `COP(=S)(OC)Oc1cc(Cl)c(Cl)cc1Cl` the outcome was “inactive”. In the case of `C=CCc1ccc2c(c1)OCO2`, the outcome was “inactive”. With `CCN(CC)N=O` the outcome was “inactive”. With `C#C[C@]1(O)CC[C@H]2[C@@H]3CCC4=CC(=O)CC[C@]4(C)[C@H]3CC[C@@]21C` the outcome was “inactive”. In the case of `c1ccc(P(c2ccccc2)c2ccccc2)cc1`, the outcome was “inactive”. With `Cc1cc(Cl)ccc1OCCCC(=O)O` the outcome was “inactive”.
